Shown are actives, neighbours in structure and some others; about 0.9% of the full set was active somewhere.
HIV TAR-Tat: HIV-1 TAR-Tat binding disruption; HIV-1 TAR RNA, Tat peptide displacement FRET; hits give high values; z-score (no concentration beside the values); hit rate 0.6% among 100,000; AID 1259389; active = z-score of 3 or more in at least 2 runs
CDC25B CDK2 inh: human CDC25B-CDK2/CyclinA binding inhibition | HTRF CDC25B-CDK2/CyclinA binding, anti-His/anti-Flag; hits give high values | hit rate 0.72% among 94,000 | z-score (no concentration beside the values); in the data active = z-score above about 3.2
Large screens that a line does not name were inactive.

CCN(CC)c1ccc(C2CC(=O)C3=C(C2)Nc2ccccc2NC3c2ccco2)cc1 (stereo not drawn)	HIV TAR-Tat 25
O=c1[nH]c2ccc(NCc3ccc4c(c3)OCO4)cc2[nH]1	none
CN(C)n1cccc1/C=N/NC(=O)c1cccc(C(F)(F)F)c1	none (no result: HIV TAR-Tat)
CCCSc1ncc(Cl)c(C(=O)Nc2sc3c(c2C(=O)NCC2CCCO2)CCC3)n1 (stereo not drawn)	none
Cc1oc2ccc(NS(=O)(=O)c3ccccc3)cc2c1C(=O)O	HIV TAR-Tat 18
CCn1c2ccccc2c2cc(CN3CCN(Cc4ccc(SC)cc4)CC3)ccc21	CDC25B CDK2 inh 11 (no result: HIV TAR-Tat)
CC1CN(C(=O)Nc2ccc(F)cc2)c2cc(Cl)ccc2O1 (stereo not drawn)	none
O=c1cc(-c2cc(O)c(O)c([C@@H]3O[C@H](CO)[C@@H](O)[C@H](O)[C@H]3O)c2)oc2cc(O[C@@H]3O[C@H](CO)[C@@H](O)[C@H](O)[C@H]3O)cc(O)c12	HIV TAR-Tat 25 (no result: CDC25B CDK2 inh)
Cc1nc2ccc(S(=O)(=O)NC(C(=O)N3CCCC(C)C3)C(C)C)cc2s1 (stereo not drawn)	none (no result: HIV TAR-Tat)
COc1ccc(Oc2nc(N3CCCC3)c(Cl)c3c2N(CC2CCCO2)CCS3(=O)=O)cc1 (stereo not drawn)	CDC25B CDK2 inh 9.4
Cc1cc(C)cc(NC(=O)CSc2nc(=O)n(CCN(C)C)c3c2CCC3)c1	none (no result: CDC25B CDK2 inh)
CCOC(=O)CSc1ncn(-c2nc(NC)nc(OC)n2)n1	none
Cc1ccc(-c2nc3ccc(N)cc3[nH]2)cc1	none
Clc1ccc(Cc2nnc(-c3ccc(Cl)cc3)o2)cc1	none
O=C1C(=O)N(CC(O)CN2C(=O)C(=O)c3ccccc32)c2ccccc21	HIV TAR-Tat 15
S=c1nn[nH]n1-c1ccc(Cl)cc1	none (no result: HIV TAR-Tat)
O=C(CCCn1c(=O)c2cccn2c2ccc(F)cc21)NCCc1cccs1	none (no result: CDC25B CDK2 inh)
CCCN1CCN(S(=O)(=O)c2ccc3[nH]c(=O)ccc3c2)CC1	none (no result: CDC25B CDK2 inh)
CCOc1cc(C2CC(=O)Nc3nc(SC)[nH]c(=O)c32)ccc1O (stereo not drawn)	none
O=C(O)c1ccc(N2CCc3ccccc32)s1	none
Nc1ccc(O)c(-c2nc3ccc(N)cc3s2)c1	HIV TAR-Tat 35.9
O=C1c2cccc3c(SCCO)ccc(c23)C(=O)N1CCc1ccccn1	CDC25B CDK2 inh 7.8 (no result: HIV TAR-Tat)
COCCNc1cc(N2CCN(C3CCCCC3)CC2)c2noc3c2c1C(=O)c1ccccc1-3	HIV TAR-Tat 8.1
O=S(=O)(NCc1nnnn1-c1ccccc1)c1ccc(Br)cc1	none (no result: CDC25B CDK2 inh)
COc1ccc(Cn2cc3c(-c4ccccc4)nnc-3c3cc4c(cc32)OCCO4)cc1	CDC25B CDK2 inh 7.4
O=c1c2c(nc3cc(-c4ccco4)[nH]n13)CSC2	CDC25B CDK2 inh 18.5 (no result: HIV TAR-Tat)
O=C(c1cnn2c(C(F)F)cc(-c3ccccc3)nc12)N1CCCC1c1cccc(F)c1 (stereo not drawn)	none
Cc1nc2cc(S(=O)(=O)N3CCC(C(=O)NCC4CCCO4)CC3)ccc2n1C1CCCC1 (stereo not drawn)	none
Cc1cc(NCCCN2CCOCC2)n2nc(C(F)(F)F)c(-c3ccc(F)cc3)c2n1	none
COc1ccc(C2=Nc3cccnc3NC(=O)C2)cc1	CDC25B CDK2 inh 16
COc1ccc(Br)cc1C1CC(=O)N2CN(c3ccc(F)cc3)CSC2=C1C#N (stereo not drawn)	CDC25B CDK2 inh 4.4
CC(=O)Nc1ncc2c(n1)CC(c1ccco1)CC2=O (stereo not drawn)	none
COCCNc1cc(N2CCN(c3ccccn3)CC2)c2noc3c2c1C(=O)c1ccccc1-3	none
CCN(CC)CCCNC(=O)Cn1nc(-n2cccc2)c2c(C)cc(C)nc21	none (no result: CDC25B CDK2 inh)
O=C1C(=O)N(Cc2ccccc2)c2ccccc21	none
Cc1cc2c(cc3c(SCC(=O)NCc4ccco4)nncn32)o1	HIV TAR-Tat 27 (no result: CDC25B CDK2 inh)
CCOc1cc(C(Nc2cc(C)ccn2)c2ccc3cccnc3c2O)ccc1O (stereo not drawn)	none
CS(=O)(=O)Nc1ccc(-c2noc(CNS(=O)(=O)c3ccccc3)n2)cc1	none (no result: CDC25B CDK2 inh)
O=S1(=O)C[C@H](NCC2CCCO2)[C@@H](S(=O)(=O)c2ccccc2)C1 (stereo partly drawn)	none
Cc1c(N2CCN(S(=O)(=O)c3ccc4c(c3)CCCC4)CC2)c(=O)n(C)c(=O)n1-c1ccccc1	none (no result: CDC25B CDK2 inh)
Cc1cc2c(cc1NS(=O)(=O)c1ccc(C(C)(C)C)cc1)n(C)c(=O)n2C	none (no result: CDC25B CDK2 inh)
Cc1ccc(-c2csc(Nc3ccc(S(N)(=O)=O)cc3)n2)cc1	none
O=C(O)CN(CC(=O)O)S(=O)(=O)c1ccccc1	HIV TAR-Tat 17 (no result: CDC25B CDK2 inh)
Cc1cc(C(=O)O)ccc1-n1c(C)ccc1C	none (no result: HIV TAR-Tat)
C1=C(c2ccc3c(c2)c2c4n3CCNC4CCC2)CCC1 (stereo not drawn)	CDC25B CDK2 inh 14 (no result: HIV TAR-Tat)
COc1ccc(C(=O)CSc2n[nH]c(-c3ccco3)n2)cc1C	none
CCC(=O)OCc1cc(=O)n2c3c(sc2n1)CCCC3	none (no result: CDC25B CDK2 inh)
COC(=O)C1Cc2cc(OC)c(OC)cc2C(Cc2ccc(OC)c(OC)c2)=N1 (stereo not drawn)	CDC25B CDK2 inh 8.9
COc1ccc2c(c1)c(=O)oc1cc3oc(C)c(-c4ccccc4)c3cc12	none
COc1ccc(OCc2nc(-c3ccc4c(c3)nnn4C3CCCC3)no2)cc1	none (no result: CDC25B CDK2 inh)
Cc1cc2c(cc3c(SCC(=O)Nc4ccccc4F)nncn32)o1	none (no result: CDC25B CDK2 inh)
O=C(C(c1ccccc1)c1ccccc1)N(Cc1ccco1)Cc1cccs1	none
O=c1[nH]c2ccc(NCc3ccc(-c4ccccc4F)o3)cc2[nH]1	CDC25B CDK2 inh 4.7
CC(=O)Nc1c2n(c3ccc(F)cc13)CC(C)(C(=O)NC1CCCCC1)N(C(C)C)C2=O (stereo not drawn)	HIV TAR-Tat 17.8 (no result: CDC25B CDK2 inh)
O=c1c(O)cccc2c([C@H]3Oc4cc(O)cc(O)c4C[C@H]3O)cc(O)c(O)c12	HIV TAR-Tat 12 (no result: CDC25B CDK2 inh)
O=C1NC(=O)/C(=C/c2ccc(-c3ccc(F)cc3O)o2)S1	none (no result: HIV TAR-Tat)
O=C(Nc1ccc(Cl)cn1)c1cc(-c2cccnc2)nc2ccccc12	none (no result: CDC25B CDK2 inh)
COCCNc1cc(N2CCCC2)c2noc3c2c1C(=O)c1ccccc1-3	none
CCc1nn2c(=O)c(S(=O)(=O)NCCc3ccccc3)c(C)nc2s1	none
CCc1ccc(NS(=O)(=O)c2ccc(-c3ccc(=O)[nH]n3)s2)cc1	none (no result: CDC25B CDK2 inh)
CCOC(=O)c1c(C)oc2ncnc(NCCN(CC)CC)c12	none (no result: CDC25B CDK2 inh)
CC1CN(C(=O)Nc2ccc(Cl)cc2)c2ccccc2O1 (stereo not drawn)	HIV TAR-Tat 3.9 (no result: CDC25B CDK2 inh)
O=C1c2ccccc2-c2onc3c(N4CCN(C(=O)c5ccco5)CC4)cc(NCCO)c1c23	HIV TAR-Tat 7.4
CC1CCN(c2cc(NCCCN(C)C)c3c4c(onc24)-c2ccccc2C3=O)CC1	HIV TAR-Tat 16
CC(=O)Nc1c2n(c3ccc(F)cc13)CC(C)(C(=O)NC1CCCCC1)N(CCC(C)C)C2=O (stereo not drawn)	none (no result: CDC25B CDK2 inh)
CCN1CCCC1CNC(=O)Cn1nc(C)c2sc3ccccc3c2c1=O (stereo not drawn)	none

Source: PubChem BioAssay (Center for Chemical Genomics, University of Michigan)
